Laboratory results taken from the supplement of paper PMC12636033.
± gives the standard deviation of the averaged measurements. Whole data set: some 33,000 sequences, median “E-score (rank enrichment, -0.5 to 0.5)” near -0.0028, cut for the highest 2% near 0.23. What follows is part of a selection rich in the highest values, with near analogues and random picks from the rest.

test system: 2Sb-muMax20 (muMax20 with two 1,3-bis(methyl)benzene Cys staples, A13C/A17C and Q88C/A92C, C-terminal Lys); assay: PBM 8-mer E-score (E-score (rank enrichment, -0.5 to 0.5)); higher = stronger preferential binding
Protocol: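 Protein binding microarray (universal PBM chip covering all 10-mers in fixed probe flanks) with chemically synthesized human Max(13-93) bHLH-LZ analogs (not full-length Max) bearing noncanonical residues (hArg, Tha, Aib, Nle at 65) and aromatic Cys staples. Read-out per 8-mer (and its reverse complement): E-score (rank-based enrichment, -0.5 to 0.5) and Z-score of median probe intensity.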

Row | Sequence | PBM 8-mer E-score
1 | CAAAAACA | 0.00439 ± 0.066
2 | AATACAAG | 0.243 ± 0.066
3 | GGTATTTA | 0.118 ± 0.052
4 | CTTGGGGA | 0.269 ± 0.046
5 | CATACAAC | 0.254 ± 0.0055
6 | CGTCGCGC | -0.0442 ± 0.0083
7 | CTGGTACA | 0.0235 ± 0.024
8 | CATTAGAA | 0.00421 ± 0.034
9 | GCCCACCA | 0.12 ± 0.024
10 | GATCTTGA | 0.246 ± 0.03
11 | CTAATCCA | 0.0132 ± 0.01
12 | AATGTGGG | 0.248 ± 0.054
13 | AACGATTG | -0.048 ± 0.0011
14 | AATAGGGC | -0.00932 ± 0.054
15 | ACTGCATG | 0.0264 ± 0.067
16 | TGTTATAA | 0.261 ± 0.021
17 | ACTTGGGA | -0.129 ± 0.03
18 | GTCGTTAA | -0.133 ± 0.028
19 | AGGCATAG | 0.017 ± 0.038
20 | CTAAGTTA | 0.0294 ± 0.017
21 | AATTTGGA | 0.0432 ± 0.015
22 | CGTTATAA | 0.129 ± 0.021

Row | Sequence | PBM 8-mer E-score
23 | ATTTTATA | 0.206 ± 0.038
24 | CAATTGGA | 0.105 ± 0.079
25 | AAAACTGC | -0.0787 ± 0.029
26 | TTAACTAA | 0.241 ± 0.014
27 | ATCGCGAA | 0.0277 ± 0.02
28 | TACAGACA | 0.0665 ± 0.048
29 | CGCCCACG | -0.0314 ± 0.056
30 | AAGGAATC | -0.0571 ± 0.08
31 | CAACGATA | 0.0514 ± 0.023
32 | CTTGTTTC | 0.169 ± 0.026
33 | ATGAAGGA | 0.0372 ± 0.02
34 | CTTAATTC | 0.173 ± 0.039
35 | ATATTCAA | 0.171 ± 0.023
36 | ACCGGCGT | -0.189 ± 0.05
37 | AGGAGGGA | -0.0776 ± 0.0034
38 | ATACATTG | 0.17 ± 0.021
39 | ATGGATTA | -0.131 ± 0.0052
40 | CTCTAGTA | 0.103 ± 0.0078
41 | GCCGCCAC | -0.229 ± 0.042
42 | ACCACCCC | 0.165 ± 0.0053
43 | CTAATTAA | 0.0454 ± 0.045
44 | AAGGCACG | 0.076 ± 0.023

Row | Sequence | PBM 8-mer E-score
45 | ATTGTCGA | 0.0736 ± 0.034
46 | AGAAATTC | 0.0899 ± 0.038
47 | AGGTATAA | 0.147 ± 0.0065
48 | AATTTATA | 0.248 ± 0.02
49 | GAAGGGGA | -0.0692 ± 0.0026
50 | CGTGCACG | 0.357 ± 0.019
51 | CCAATCTA | 0.094 ± 0.0061
52 | CACAATAA | 0.0489 ± 0.053
53 | AACGCGGA | -0.0532 ± 0.04
54 | GCATATGA | 0.174 ± 0.045
55 | CACATATA | 0.21 ± 0.068
56 | AGGGTCTC | -0.0134 ± 0.094
57 | ACATAATA | 0.302 ± 0.0096
58 | CCAACCCC | 0.19 ± 0.044
59 | CCCCCCAG | -0.319 ± 0.18
60 | AACTGAGG | -0.066 ± 0.0013
61 | GGAATTCC | -0.26 ± 0.055
62 | AATGCATC | 0.174 ± 0.028
63 | GGAGGACA | -0.0957 ± 0.0057
64 | CCAACGCG | -0.0237 ± 0.021
65 | ACAAACTA | 0.152 ± 0.048
66 | ACCCACGC | 0.0613 ± 0.043

Row | Sequence | PBM 8-mer E-score
67 | CTTAGGCA | -0.203 ± 0.024
68 | ACATGCAT | 0.363 ± 0.013
69 | ATGGGATA | 0.145 ± 0.0055
70 | ATATAACA | 0.126 ± 0.0091
71 | CGTTTCTC | -0.0396 ± 0.11
72 | AACGTGGC | 0.192 ± 0.021
73 | GATTAGAA | 0.00142 ± 0.015
74 | CATGTTCA | 0.151 ± 0.025
75 | GCATGCGA | 0.266 ± 0.042
76 | AATCACTC | -0.0758 ± 0.076
77 | AATTAATA | 0.217 ± 0.011
78 | CTAAGGGC | -0.156 ± 0.055
79 | ATAAACAC | 0.0999 ± 0.056
80 | ATAACACA | 0.236 ± 0.023
81 | CTAAAGTA | -0.0474 ± 0.011
82 | GCATATGC | 0.259 ± 0.011
83 | ACTCGGAA | -0.104 ± 0.083
84 | AGTTGCTA | 0.0844 ± 0.05
85 | AGTGGGCG | 0.237 ± 0.019
86 | GCGGGACA | -0.0586 ± 0.068
87 | CGTTTAGC | 0.00586 ± 0.16
88 | TACCCCAA | 0.29 ± 0.036

Row | Sequence | PBM 8-mer E-score
89 | CTATAATA | 0.0375 ± 0.0029
90 | GCCCTCAA | 0.0476 ± 0.024
91 | GAAACAAC | 0.0094 ± 0.1
92 | ACATGTAA | 0.217 ± 0.026
93 | TAAGTGCA | 0.243 ± 0.008
94 | CACATACA | 0.0172 ± 0.022
95 | AAACGACT | 0.24 ± 0.023
96 | AACATTAA | 0.0201 ± 0.011
97 | CGGCTGAG | -0.16 ± 0.018
98 | CACTTGGG | 0.176 ± 0.012
99 | CCACGTTC | 0.0604 ± 0.011
100 | AATTGTAC | 0.2375 ± 0.0016
101 | ACGCGGTC | -0.0575 ± 0.016
102 | ATAGGGAA | 0.0733 ± 0.043
103 | GTGGAGCA | -0.0959 ± 0.032
104 | ACCTATAT | 0.233 ± 0.0084
105 | CAATGGGA | 0.0389 ± 0.029
106 | AATTTGTA | 0.0698 ± 0.0044
107 | ACACCGGG | -0.119 ± 0.096
108 | GATGAAAC | 0.0586 ± 0.022
109 | CCCGGCCG | -0.233 ± 0.084
